# Screens as filed in PubChem.
# Spn MK inh: blocks S. pneumoniae mevalonate kinase | 65,000 compounds, 0.48% hits | purified MK, PK/LDH-coupled NADH absorbance 340 nm | AID 555 | inhibition, % at 10 µM;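 active = ranked among the strongest by inhibition in the single 10 µM screen, a fixed top-ranked set picked for dose follow-up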
# Fluor 339 460: intrinsic fluorescence of library compounds, ex339/em460 – biochemical, MLSMR library, data from DPM-DC assay, artefact control, profiling panel; compound autofluorescence, ex339/em460 nm, NADH buffer; stronger effect = higher value; 1 = no-compound wells, NADH background; fluorescence fold increase at 10 µM; 65,000 compounds, 5.5% hits;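 active = at 10 µM, mean starting fluorescence two-fold or more over control wells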;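 also: signal is the first read of a kinetic run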
# Abs 340nm: compound absorbs light at 340 nm; fold change at 10 µM; AID 708; 65,000 tested, under 10 active; compound absorbance at 340 nm, fold over control;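 active = at 10 µM dose, initial 340 nm absorbance at least 2 fold that of control wells; inactive = change under 2 fold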;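 also: initial absorbance extrapolated from kinetic A340 decline of NADH oxidation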
# DPM-DC inhibit: inhibitors of Streptococcus pneumoniae diphosphomevalonate decarboxylase | purified DPM-DC, PK/LDH coupled NADH fluorescence | calls only at 10 µM | AID 556 | 65,000 compounds, 0.49% hits;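 active = the 320 compounds with the highest percent inhibition in the single-dose primary screen, excluding strongly autofluorescent ones, cut at about 32% in these data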;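 also: kinetic rate of NADH fluorescence loss reporting ADP formed by the decarboxylase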
# NADH enzymes: blocks coupling enzymes of NAD/NADH assays | coupled PK/LDH NADH assays, four targets | AID 774 | IC50, µM (top dose mostly 10 µM) | 65,000 compounds, 0.02% hits;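 active = single-dose screening hits from any of four coupled enzyme assays that gave an IC50 when retested across doses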;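 also: the DPM-DC format reads NADH fluorescence rather than 340 nm absorbance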
# Spn PMK inh: S. pneumoniae PMK inhibition; inhibition, % at 10 µM; purified PMK, PK/LDH-coupled NADH absorbance 340 nm; 65,000 compounds, 0.49% hits;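 active = top-ranked compounds by inhibition in the single 10 µM screen, taking a fixed number of the strongest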
# Numbers stand for hits; 0 = inactive; - = not tested or not shown; + = active, no number. Most compounds without a hit are left out; they make up all but 6.3% or so of the library.
SMILES,Spn MK inh,Fluor 339 460,Abs 340nm,DPM-DC inhibit,NADH enzymes,Spn PMK inh
CN(CCNC(=O)c1ccc(N2CCCC2=O)cc1)CCc1ccccc1,0,0,0,0,0,0
Cc1cc(C(=O)Nc2sc(C)c(-c3ccc(F)cc3)c2C(N)=O)no1,0,2.3,0,0,0,0
CC(C)=CCCC(C)N(C=O)C(C)CCC=C(C)C (configuration not stated),0,0,0,0,0,0
CC(=O)Nc1ccc(NS(=O)(=O)c2cn(C)c(=O)n(C)c2=O)cc1,0,0,0,0,0,0
Cc1ccc(-c2ccc(CCC(=O)O)n2NC(=O)c2ccco2)cc1,0,0,0,0,0,0
CC1(C(=O)N(CC(=O)NC2CCCC2)Cc2ccco2)CC(=O)N=C2C=CC=CN21 (configuration not stated),0,4.85,0,-,0,0
O=C(CSc1nc2ccccc2c(=O)n1Cc1ccco1)c1ccccc1,0,0,0,0,0,0
CCOC(=O)c1[nH]c(C)c(C(=O)N2CCN(C(=O)OCC)CC2)c1CC,0,0,0,0,0,0
N#Cc1c2c(c(NCCCN3CCOCC3)n3c1nc1ccccc13)CCC2,0,3.03,0,0,0,0
Cn1c(=O)c2[nH]c(Nc3ccccc3)nc2n(C)c1=O,0,0,0,0,0,0
CCOc1ccc(Nc2cc(C)nc(N3CCOCC3)n2)cc1,0,0,0,0,0,0
Cc1cc2oc(C(=O)N(Cc3ccco3)C3CCS(=O)(=O)C3)cc(=O)c2cc1Cl (configuration not stated),0,0,0,0,0,0
O=C(NC1=NCCS1)c1ccc(-c2ccc(Cl)cc2)o1,0,2.09,0,-,0,0
CC(=O)c1ccc(S(=O)(=O)N(Cc2cc3cc4c(cc3[nH]c2=O)OCCO4)CC2CCCO2)cc1 (configuration not stated),-,0,0,0,0,0
CCOC(=O)c1sc2nc(SCC(=O)NCc3ccco3)n(Cc3ccccc3)c(=O)c2c1C,0,0,0,+,0,0
Cc1ccc(-c2nc3nc4ccccc4nc3n2Cc2ccco2)cc1,0,2,0,0,0,0
COC(=O)c1[nH]c2cccc(OC)c2c1NC(=O)CCN1CCN(c2ccccc2F)CC1,0,3.1,0,0,0,0
CCOC(=O)N1CCN(C(=O)c2cn(CC(C)C)c(=O)c3c2c2ccccc2n3C)CC1,0,4.2,0,-,0,0
COc1cccc(OC)c1-c1nn2c(-c3ccccc3Cl)nnc2s1,0,0,0,0,0,0
Cc1csc2ncc(C(=O)NCc3ccco3)c(=O)n12,0,3.8,0,0,0,0
CCNC(=O)CN(c1ccc(CC)cc1)S(C)(=O)=O,0,0,0,0,0,0
Cc1ccccc1Cn1c(=N)n(CC(=O)c2ccco2)c2ccccc21,0,0,0,0,0,0
Cc1ccc(S(=O)(=O)c2c(N)n(NC(=O)c3ccco3)c3nc4ccccc4nc23)cc1,0,3.76,0,-,0,0
Cn1c(=N)c(S(=O)(=O)c2ccc(F)cc2)cc2c(=O)n3ccccc3nc21,0,3.4,0,-,0,0
O=C1c2ccccc2NC2(CCCCC2)N1c1ccc(O)cc1,0,3.7,0,-,0,0
SMILES,Spn MK inh,Fluor 339 460,Abs 340nm,DPM-DC inhibit,NADH enzymes,Spn PMK inh
CCCCc1c(O)n2c(nc3ccccc32)[nH]c1=O,0,0,0,0,0,0
COc1cccc2c(=O)c(C(=O)NCc3cccs3)c[nH]c12,0,3.7,0,-,0,0
O=c1c(-c2ccccc2)coc2c(CN3CCCC3)c(O)ccc12,0,3.9,0,-,0,0
CCOC(=O)C(O)(CCC(O)(C(=O)OCC)C(=O)OCC)C(=O)OCC,0,0,0,0,0,0
COc1ccc(NC(=O)c2nnn(Cc3ccc(SC)cc3)c2N)c(OC)c1,0,0,0,+,0,0
COc1ccccc1S(=O)Cc1ccc(C(=O)NCc2ccccc2Cl)o1 (configuration not stated),0,0,0,0,0,0
Cc1cc(=O)oc2c(CN3CCC(C)CC3)c(O)c(Cl)cc12,0,2.32,0,-,0,0
CCOc1ccc2[nH]c(C)c(CN3CCCCC3)c(=O)c2c1,0,3,0,0,0,0
CCOC(=O)c1cccc(NC(=O)Cn2c(CC(=O)N3CCCC3)nc3ccccc32)c1,0,0,0,0,0,0
